# Assay results from PubChem BioAssay AID977606 (Broad Institute, 2014).
# Out of some 1,500 compounds screened, about 430 (29%) were called active. The rule behind the calls is not given here. The list is a sample of the results. A call without a number means that no potency is given here. Potency and affinity values are given separately.
# Assay: glucose-independent GLuc insulin release activation – cell-based, INS-1E, Gaussia luciferase, luminescence, cherry-pick, counter-screen for glucose-dependent insulin secretion activators, dose response (AID 977606)
# Settings: INS-1E Gaussia luciferase insulin secretion, no glucose, 100% = twice neutral-control luminescence; series mostly up to 35 µM
row,Compound,outcome
1,Nc1nc(SCc2nc3scc(-c4ccccc4)c3c(=O)[nH]2)n[nH]1,inactive
2,CCCC(=O)Nc1ccc(N2CCN(S(C)(=O)=O)CC2)cc1,inactive
3,O=C(O)CCCNC(=O)c1nn(Cc2ccccc2)c(=O)c2ccccc12,inactive
4,C/C=C/c1ccc(OCCN2C(=O)NC(C)(C)C2=O)c(OC)c1,inactive
5,COc1ccc(C2=Nn3c(nnc3-c3ccccc3F)SC2)cc1OCC1CC1,inactive
6,O=C(Nc1nccs1)c1cc(N2CCOCC2)nc2ccccc12,inactive
7,O=C(Nc1cccnc1Cl)C1=NN(c2ccccc2)C(=O)CC1,inactive
8,CS(=O)(=O)N1CCN(c2ccccc2NC(=O)c2ccco2)CC1,inactive
9,CCc1onc(C)c1C(=O)Nc1ccc(N2CCOCC2)cc1,inactive
10,C[C@@H]1CN([C@H](C)CO)C(=O)c2cc(C3=CCCCC3)cnc2O[C@H]1CN(C)C(=O)CN1CCOCC1,inactive
11,CCNc1nc(NCC)nc(N(C)/N=C/c2ccco2)n1,inactive
12,COc1cc(NC(=O)c2c(-c3ccccc3Cl)noc2C)c2ncccc2c1,inactive
13,CCc1ccc(N(C2C=CS(=O)(=O)C2)S(=O)(=O)c2ccccc2)cc1 (configuration not stated),inactive
14,COc1ccc(CCNC(=O)Cc2ccc3c(c2)OCO3)cc1OC,inactive
15,COc1ccc(CC(=O)c2ccc(OC)c(OC)c2)cc1,inactive
16,COc1ccc(C(=O)NCC(=O)OCC(=O)NC2CCCCCC2)cc1OC,inactive
17,COC(=O)C1C(=O)NC(SC)=C(C#N)C1c1ccccc1 (configuration not stated),inactive
18,COc1cccc(CNC(=O)N[C@@H](CC(C)C)C(=O)O)c1,inactive
19,COc1ccc(C2N(c3ccccc3)C(=O)C2(F)F)cc1OC (configuration not stated),inactive
20,COC(=O)C1=C(C)NC(=S)NC1c1cccc(OC)c1 (configuration not stated),inactive
21,Cc1cccc(C2N=C(N)Nc3nc4ccccc4n32)c1 (configuration not stated),inactive
22,CCOc1ccc(C(=O)NCC(=O)Nc2cc(C)ccn2)cc1OCC,inactive
23,CCCN(Cc1nnc(-c2ccccc2Cl)o1)C(=O)c1cc2ccccc2o1,inactive

row,Compound,outcome
1,c1ccc2nc3c(nc2c1)c1ccccc1n3CCN1CCOCC1,inactive
2,COc1ccc(CCN(C)C(=O)C(CCSC)NC(=O)c2ccco2)cc1OC (configuration not stated),inactive
3,CC(=O)Nc1ccc(S(=O)(=O)Nc2ccc3c(c2)n(C)c(=O)n3C)c(C)c1,inactive
4,COc1nc(N2CCOCC2)nc(-n2cccc2)n1,inactive
5,COc1ccc(S(=O)(=O)N(C)c2ccc(C(=O)NCC3CCCO3)cc2)cc1OC (configuration not stated),inactive
6,COc1ccc(-c2c(NC(=O)c3ccco3)oc3ccc(Cl)cc3c2=O)cc1,inactive
7,CCC(=O)Nc1cc2nn(-c3ccc(OC)cc3)nc2cc1C,inactive
8,COc1ccc(-c2nc(CCNC(=O)c3ccco3)cs2)cc1OC,inactive
9,Cc1ccc(C2(C)NC(=O)N(CC(=O)Nc3ccc(-c4nc5ccc(C)cc5s4)cc3)C2=O)cc1 (configuration not stated),inactive
10,CCOc1cc(NC(=O)c2ccco2)c(OCC)cc1NC(=O)c1cc(OC)c(OC)c(OC)c1,inactive
11,Cc1ccnc(NC(=O)CNC(=O)c2ccco2)c1,inactive
12,COc1ccc(S(=O)(=O)N2CCCCC2)cc1NC(=O)C1CC1C (configuration not stated),inactive
13,CC(Oc1ccc2c3c(c(=O)oc2c1)CCCC3)C(=O)NCc1cccnc1 (configuration not stated),inactive
14,Cc1ccc(Nc2ncnc3sccc23)c(C)c1,inactive
15,O=C(CN1C(=O)NC(Cc2c[nH]c3ccccc23)C1=O)NCCc1ccccc1 (configuration not stated),inactive
16,O=C(Nc1ccc(NC(=O)c2cccs2)cc1)c1ccc(Br)o1,inactive
17,O=C(Nc1nnc(CCS(=O)(=O)c2ccc3ccccc3c2)s1)c1cccs1,inactive
18,CS(=O)(=O)N1CCCCC1c1cc(C(=O)Nc2cccc(C#N)c2)no1 (configuration not stated),inactive
19,CN(c1ccc(F)cc1)S(=O)(=O)c1ccc(Cl)c(C(=O)NCC2CCCO2)c1 (configuration not stated),inactive
20,COc1cc(Cl)c(C)cc1NC(=O)c1ccccc1NC(=O)CN1CCN(C(C)=O)CC1,inactive
21,Cc1cc(C)nc(NC(=O)c2ccc(Cl)cc2Cl)n1,inactive
22,O=C(CNC(=O)c1ccco1)N/N=C/c1ccc(C(=O)O)cc1,inactive
23,COCCN(CCOC)Cc1cc(=O)oc2cc(C)c(C)cc12,inactive

row,Compound,outcome
1,COc1cccc2cc(-c3cc(=O)oc4cc(C)c(O)cc34)oc12,inactive
2,Cc1sc2ncn(CC(=O)NCc3ccccc3)c(=O)c2c1C,inactive
3,Cc1c(OCC(=O)NCc2ccccn2)ccc2c3c(c(=O)oc12)CCCC3,inactive
4,O=C1NC(=O)C2(CCCCC2C2CCCCC2)N1 (configuration not stated),inactive
5,COc1ccccc1CNC(=O)CCS(=O)(=O)Cc1ccc(C)cc1,inactive
6,Cc1cc(C)c(CSc2nnnn2-c2ccc(C(=O)O)cc2)c(C)c1,inactive
7,CC(C)c1cc(C(C)C)n2nc(N)nc2n1,inactive
8,CN1CCSc2ccc(C(=O)Nc3cccc(F)c3)cc21,inactive
9,CC(=O)c1ccc(OCC(=O)N(C2CCCCC2)C2CCS(=O)(=O)C2)cc1 (configuration not stated),inactive
10,Cc1ccc(C(=O)N2CCN3C(=O)c4ccccc4C23c2ccccc2)cc1 (configuration not stated),inactive
11,COc1cc2cnc(-c3cccnc3)cc2cc1OC,inactive
12,Cc1ccc(S(=O)(=O)NCc2csc(-c3cccs3)n2)cc1,inactive
13,COc1cc2[nH]c(-c3ccc(C)cc3)cc(=O)c2cc1OC,inactive
14,O=C(Cn1[nH]c(=O)c2ccccc2c1=O)OCC(=O)c1ccc(F)cc1,inactive
15,C=CCN(CC=C)S(=O)(=O)c1ccc(C(=O)Nc2sc3c(c2C(N)=O)CCCCC3)cc1,inactive
16,CCN(Cc1ccccc1)S(=O)(=O)c1ccccc1Br,inactive
17,CCOCCCNC(=O)c1oc2ccc3c(c2c1C)C(O)CC(C)(C)O3 (configuration not stated),inactive
18,NC(=O)c1ncn([C@@H]2O[C@H](C(=O)N[C@H](Cc3ccccc3)C(=O)O)[C@@H](O)[C@H]2O)n1,inactive
19,CCc1nc2c(OCc3ccccc3C(=O)OC)cccn2c1N(C)C(=O)c1ccncc1,inactive
20,Cc1cccc(C)c1NC(=O)C1c2ccccc2Oc2ccccc21,inactive
21,O=c1[nH]c2cc(Cl)ccc2n(CCNc2ncc(C(F)(F)F)cc2Cl)c1=O,inactive
22,O=C(c1cc(-c2ccccc2)nc2ccccc12)N1CCCC1,inactive
23,Nn1c(C2CCCCC2)nc2ccccc2c1=O,inactive

row,Compound,outcome
1,CNC(=O)c1cc(C(=O)c2ccccc2Br)c[nH]1,inactive
2,CSc1ccc(C(=O)C2CCCN(C(=O)c3ccc4c(c3)no[n+]4[O-])C2)cc1 (configuration not stated),inactive
3,CN(C(=O)[C@H]1O[C@@H](n2cnc(C(N)=O)n2)[C@H](O)[C@@H]1O)c1ccccc1,inactive
4,CC(=O)Nc1c(C(=O)C2CC2)oc2ccccc12,inactive
5,Cc1ccc(-c2cnc3cccnn23)cc1F,inactive
6,CCN(c1ccccc1)S(=O)(=O)c1ccc(OC)c(OC)c1,inactive
7,O=S(=O)(c1ccc(=S)[nH]c1)N1CCCCCC1,inactive
8,CCC(=O)Nc1cc(C(C)(C)C)ccc1C(C)=O,inactive
9,Cc1ccccc1C(=O)NC1CCSC1=O (configuration not stated),inactive
10,COc1ccc(C(=O)Nc2nnc(-c3cccs3)s2)cc1,inactive
11,Cc1cc2nc(-c3ccccc3O)[nH]c2cc1C,inactive
12,c1csc(CNc2nc(Oc3ccncc3)c3sccc3n2)c1,inactive
13,O=C(Cn1cc(C(F)(F)F)ccc1=O)NCC1CCCO1 (configuration not stated),inactive
14,Cc1ccccc1Nc1c(-c2ccncc2)nc2ccc(Cl)cn12,inactive
15,O=C(O)c1c(NC(=O)N2CCOCC2)sc2c1CCCC2,inactive
16,O=c1c(C(c2ccccc2)c2c(O)sc3ccccc3c2=O)c(O)sc2ccccc12,inactive
17,Cn1c(=O)c2c(nc3n2CCCN3CCc2ccccc2)n(C)c1=O,inactive
18,O=C1CSC(c2ccccc2)N1c1ccc(F)cc1F (configuration not stated),inactive
19,COc1ccc(-c2[nH]c3ccccc3c2SCCN)cc1,inactive
20,COc1ccc(N2CC(C(=O)N3CCc4ccccc43)CC2=O)cc1 (configuration not stated),inactive
21,CCc1nc2c(OCCC3CCCCC3)cccn2c1N(C)C(=O)c1ccco1,inactive
22,O=C(O)CC(CC(=O)Nc1ccc(C(=O)O)cc1)c1ccccc1 (configuration not stated),inactive
23,CC1CCN(C(=O)c2cccc(S(=O)(=O)N3CCN(c4ccccc4)CC3)c2)CC1,inactive

row,Compound,outcome
1,O=C(COC(=O)c1cccnc1Cl)Nc1cc(S(=O)(=O)N2CCCCCC2)ccc1Cl,inactive
2,CC(=O)NN1C(=O)c2ccccc2NC1c1ccccc1O (configuration not stated),inactive
3,CN1CCN(c2ccc(CNC(=O)C3(C)Cc4c(-c5ccccc5)ccnc4O3)cc2)CC1 (configuration not stated),inactive
4,O=C(NC1CCCCC1)c1cccnc1Sc1ccccc1,inactive
5,COc1ccc(C(=O)Nc2nnc(-c3ccco3)s2)cc1,inactive
6,COc1ccc(-c2nc(-c3cccnc3)no2)cc1OC,inactive
7,CCn1nc(C)c(NC(=O)c2cnn3c(C(F)F)cc(-c4ccccc4)nc23)c1C,inactive
8,CCCc1cc(NCC2CCCO2)n2c(nc3ccccc32)c1C#N (configuration not stated),inactive
9,COc1ccc(CCN(C)C(=O)Cn2c(=O)oc3ccccc32)cc1OC,inactive
10,CCc1nnc(NC(=O)C(c2ccccc2)c2ccccc2)s1,inactive
11,CCc1nc2c(OCc3ccccc3C)cccn2c1N(C)C(=O)c1ccco1,inactive
12,O=S(=O)(Nc1ncnc2sc3c(c12)CCC3)c1cc(F)ccc1F,inactive
13,CCN(CC)C(=O)n1c(Cc2ccccc2)nc2ccccc21,inactive
14,Cc1ccc(S(=O)(=O)/N=C(/Nc2cccc(O)c2)c2ccccc2)cc1,inactive
15,CCOc1ncccc1C(=O)NCc1cccc(OC)c1,inactive
16,COc1cccc(CNC(=O)c2cccnc2Sc2ccccc2)c1,inactive
17,Cc1c(-c2cccc(Cl)c2)nc2ccccc2c1C(=O)NC1CC1,inactive
18,COc1ccc(CN(C)C(=O)Cn2cc(C)c(=O)[nH]c2=O)cc1OC,inactive
19,CC(=O)Nc1cc(-c2ccc(N3CCN(C)CC3)cc2)cn2c(-c3cccc(C(=O)N(C)C)c3)cnc12,inactive
20,COc1ccc(-c2cc(NC=O)c3ncc(-c4ccc(OC)c(OC)c4)n3c2)cc1,inactive
